Giardia FBPA inh: Giardia lamblia aldolase inhibition | A8B2U2 | purified Giardia FBPA | Potency, µM (doses to about 59.6 µM), for inactives: at the highest dose activity, negative = inhibition, hits mostly inhibitors | actives 0.71% (n = 290,000); further: potency means the concentration at half of the fitted maximal effect; on the % scale 0 is the no-effect control and ±100 the full control effect; nearly all actives have a fitted effect of over 55% in size
Target sequence (A8B2U2 whole entry, looked up): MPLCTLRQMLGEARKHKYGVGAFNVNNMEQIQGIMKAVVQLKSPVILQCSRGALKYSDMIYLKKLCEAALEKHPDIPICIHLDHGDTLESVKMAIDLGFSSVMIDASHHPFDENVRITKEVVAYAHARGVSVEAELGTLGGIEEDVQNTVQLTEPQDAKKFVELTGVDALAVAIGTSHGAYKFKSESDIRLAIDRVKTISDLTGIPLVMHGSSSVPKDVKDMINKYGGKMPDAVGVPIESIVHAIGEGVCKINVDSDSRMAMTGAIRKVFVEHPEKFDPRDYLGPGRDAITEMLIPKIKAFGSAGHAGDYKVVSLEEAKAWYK
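40 nM FBPA preincubated 10 min at RT with compound (up to 57.5 uM final), then substrate plus GAPDH/TPI/NAD/arsenate coupling and diaphorase/resazurin added. Fluorescence read after 20 min at RT, 525/598 nm.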
RE007 growth inh: less growth of the S. pombe RE007 Vpr strain | actives 0.21% (n = 360,000) | Potency, µM (doses to about 92.2 µM), for inactives: at the highest dose activity change, negative = less growth, hits mostly inhibitors | S. pombe RE007 Vpr strain, BacTiter-Glo ATP luminescence, 24 h | AID 651644; active means well fitted falling curve with a large enough effect; inconclusive means small, poorly fitted or top-dose-only effect; inactive means no such curve, though single readings can be large or run the other way; further: potency means the concentration at half of the fitted maximal effect; on the % scale 0 is the no-effect control and ±100 the full control effect; nearly all actives have a fitted effect of over 50% in size
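Fission yeast RE007 carrying one integrated HIV-1 vpr copy, seeded at OD 0.01 in PMG+AL medium with 23 nL pinned compound. Grown 24 h at 30 degrees; viability read by BacTiter-Glo luminescence after 5 min.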
Tb PYK inh: blocks Trypanosoma brucei pyruvate kinase. TbPYK enzyme, Kinase-Glo Plus ATP luminescence, 45 min. Potency, µM (series often up to 76.8 µM), for the others: at the highest dose activity, negative = inhibition, actives largely listed as inhibitors. Q57TT1. actives 0.12% (n = 410,000); further: potency means the concentration at half of the fitted maximal effect; on the % scale 0 is the no-effect control and ±100 the full control effect; nearly all actives have a fitted effect of over 50% in size
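Screened from lowest to highest concentration, compounds were pinned into TbPYK/substrate mixtures, and ADP (130 uM final) was added. Plates sat at room temperature for 45 min prior to Kinase-Glo Plus detection by luminescence.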
LmPK inhibitor: inhibitors of Leishmania mexicana pyruvate kinase. Q27686. purified LmPK, Kinase-Glo ATP luminescence, 1 h. Potency, µM (top dose mostly 57.5 µM), without a hit: top-dose activity change, negative = inhibition, usual class: inhibitors. actives 0.37% (n = 290,000); further: potency means the concentration at half of the fitted maximal effect; on the % scale 0 is the no-effect control and ±100 the full control effect
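In 50 mM imidazole pH 7.2 with 7 mM MgCl2, LmPK (0.1 nM) turned over PEP (0.5 mM) and ADP (0.1 mM) for 1 h at room temperature. Luciferase read-out of ATP.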
SARS PLpro yeast-1: inhibitors of SARS-CoV papain-like protease in yeast; Potency, µM (doses to about 32.9 µM), for inactives: at the highest dose activity, positive = growth rescue, most hits filed as activators; S. cerevisiae expressing SARS-CoV PLpro, growth rescue; actives 0.19% (n = 330,000); calls by dose curve; further: potency means the concentration at half of the fitted maximal effect; 0% is about no effect; nearly all actives have a fitted effect of over 55% in size
SARS PLpro yeast-2: Inhibits SARS-CoV PLP in yeast, hit validation; shares compounds with SARS PLpro yeast-1; yeast expressing SARS-CoV PLpro, growth phenotype rescue; calls only; actives 19% (n = 1,000); call rule not given here
Starred values were filed as active, the others as inactive; i = inactive; ? = inconclusive; nt = no result given; + = active, no number; ! = a repeat was not active; [ ] = another dose, or the depositor's remark. Shown are actives, neighbours in structure and some others; about 1.1% of the full set was active somewhere. Unless noted, the call rests on the fitted dose curve; in most records, active means well fitted curve in the direction sought with a large enough effect; inconclusive means small, poorly fitted or top-dose-only effect, or another doubt; inactive means no such curve, though single readings can be large; an effect the other way counts as inactive or inconclusive.

SMILES	Giardia FBPA inh	RE007 growth inh	Tb PYK inh	LmPK inhibitor	SARS PLpro yeast-1	SARS PLpro yeast-2
NC(=NCCc1ccccc1)NS(=O)(=O)c1ccc(F)cc1	6.6%	-7.8%	4.8%	2.8%	?	i
COc1ccccc1CNC(=O)c1cc2sccc2n1Cc1ccc(Cl)cc1	nt	nt	6.5%	nt	nt	nt
Cn1c2cc(C#N)sc2c2cnn(Cc3ccc(F)cc3)c(=O)c21	nt	nt	2.5%	nt	5.62µM*!	i
Cc1ccc(C(C)C)c(OCc2ccc(C(=O)Nc3ccc(S(N)(=O)=O)cc3C)o2)c1	nt	nt	-2.2%	nt	nt	nt
CC(C)OC(=O)c1cc2ccccc2oc1=O	4.5%	-7.4%	-13.1%	-4.3%	?	i
CCOC(=O)c1ccc(NC(=O)CSc2cn(CC(=O)N3CCCC3)c3ccccc23)cc1	nt	nt	2.9%	nt	nt	nt
CC(C)CCNC(=S)Nc1ccccc1F	1.2%	1.3%	6.0%	-2.3%	?	+
CCOCCCn1c(N)c(C(=O)Nc2sc3c(c2C(=O)OC)CCCC3)c2nc3ccccc3nc21	?	-6.2%	-3.6%	3.8%	?	?
CCC1CCCCN1CCCNC(=O)c1c(C)oc2ncn(CC(C)C)c(=O)c12 (stereo unspecified)	nt	nt	0.0%	nt	nt	nt
CCCNC(=O)c1ccc(Cn2c(=S)[nH]c3c([nH]c4ccc(OC)cc43)c2=O)cc1	-2.9%	4.7%	-54.7%	0.8%	14.1µM*	i
O=C1NC(=O)C(Nc2cccc3ccccc23)S1 (stereo unspecified)	3.8%	5.3%	-17.0%	5.7%	-18.9%	nt
CCNC(=S)N/N=C(\C)c1ccc(Cl)s1	4.0%	-23.4%	-5.0%	-0.4%	?	+
C=C(C)CNC(=S)N/N=C(\C)c1ccc(Cl)s1	4.7%	nt	1.0%	3.3%	?	+
CC(=O)O[C@]1(C(=O)CO)[C@@H](C)C[C@H]2[C@@H]3CCC4=CC(=O)C=C[C@]4(C)[C@@]3(F)[C@@H](O)C[C@]21C	nt	nt	3.9%	nt	nt	nt
Cc1ccc(NC(=O)CSc2nnc(-c3ccco3)c(-c3ccco3)n2)cc1	?	-2.1%	?	3.7%	?	nt
COc1ccc2oc(C(=O)OCC(=O)N(C)CC(=O)Nc3ccc(F)cc3)c(C)c2c1	nt	-17.6%	-0.2%	nt	?	i
CC(=O)Nc1ccc(-c2csc(NCc3ccco3)n2)cc1	0.0%	0.6%	-8.1%	1.5%	?	i
CCN(CC)CCOc1cccc(C(C)C)c1	-2.2%	19.1%	21.6%	-2.2%	-4.3%	nt
Cc1cc(-c2n[nH]c(=S)n2CC(C)C)cs1	4.4%	21.1%	?	?	?	+
CCCCSc1nnc2c(n1)OC(c1ccc(C)s1)Nc1ccccc1-2 (stereo unspecified)	nt	nt	0.1%	nt	nt	nt
Cc1nn(Cc2ccccc2)c(C)c1/C=N/NC(=O)CNc1cccc(C(F)(F)F)c1	1.0%	9.1%	-1.8%	0.9%	11.2µM*	i
CCOc1ccc(C2NC(=O)c3c(COC)cc(C)nc3N2Cc2ccccc2)cc1OC (stereo unspecified)	nt	nt	3.6%	nt	nt	nt
O=C(Cn1cnc([N+](=O)[O-])n1)N/N=C/c1cccc2ccccc12	-4.6%	-8.8%	2.3%	1.1%	?	i
O=C(NC1CCCCCC1)C(=O)NC1CC1	9.7%	3.2%	-1.6%	-1.5%	-2.7%	nt
CN1C(=O)SC(Nc2cccc3ccccc23)C1=O (stereo unspecified)	-2.3%	-23.8%	-1.0%	-1.3%	12.6µM*	i
CCOC(=O)c1nn(-c2ccc(Cl)cc2)c2nc(Nc3ccccc3)cc(=O)n12	1.4%	6.7%	-0.9%	3.8%	?	i
Cc1ccc(CCNC(=O)CN(c2ccc(C(C)C)cc2)S(=O)(=O)c2c(C)nn(C)c2C)cc1	nt	nt	1.8%	nt	nt	nt
Cc1c(C)n(Cc2ccc(F)cc2)c2ccc(C(=O)Nc3ccc(Cl)cc3)cc12	nt	nt	-14.4%[15.4 µM]	nt	nt	nt
COc1ccc(C(=O)CCN2CCN(c3ccccc3OC)CC2)cc1	?	?	-2.0%	-5.0%	-4.0%	nt
COc1ccc(-c2nn(-c3ccccc3)cc2/C=N/NC(=S)NC(C)C)cc1OC	-6.1%	-6.7%	-12.5%	-4.3%	7.08µM*	+
